# “And” between values parts separate entries of the source, which are not always exact repeats. Equal values may be shown once. Inconclusive results are not listed. Entries that show only a call come without a potency. The source made the active and inactive calls. Unless noted, calls come from the whole dose curve; as a rule, active = well fitted curve in the direction sought with a large enough effect; inconclusive = small, poorly fitted or top-dose-only effect, or another doubt; inactive = no such curve, though single readings can be large; an effect the other way counts as inactive or inconclusive.
# Legend:
# [1] = Cell Viability - LYMP2-021 (AID 974);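 note: compound exposure lasts 24 hours at 37 °C; nearly all actives have a fitted effect of over 55% in size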; note: potency is the fitted concentration of half-maximal effect
# Method in brief: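 In qHTS format, compounds are tested against 2500 lymphoblastoid cells per well for 24 h; viable cell number is inferred from ATP-driven luciferase light, and Hill-equation fitting yields AC50 values.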
# [2] = Cell Viability - LYMP2-023 (AID 975); note: nearly all actives have a fitted effect of over 55% in size; note: potency is the fitted concentration of half-maximal effect
# Method in brief: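 In this qHTS, ATP-based luciferase luminescence (CellTiter-Glo) is quantified in human lymphoblastoid cells after 24 hr compound treatment at 37 C; tetraoctylammonium bromide serves as positive control. Concentration-response curves are Hill-fitted to give AC50.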
# [3] = Cell Viability - LYMP2-025 (AID 976);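 note: cells exposed to compound for 24 h at 37 °C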
# Method in brief: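 Luminescent ATP readout after 24 hr treatment of a human lymphoblastoid line (LYMP2-025, 2500 cells/well, 37 C). Reagent developed 30 min at room temperature; AC50 fitted with the Hill equation.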
# [4] = Cell Viability - LYMP2-002 (AID 977);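 note: compound exposure lasted 24 h at 37 °C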
# Method in brief: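 In this qHTS viability screen, 2500 human lymphoblastoid cells per well receive compound for 24 hr at 37 C, and luciferase-based ATP luminescence gives the viability signal. Tetraoctylammonium bromide serves as positive control.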
# [5] = Cell Viability - LYMP2-007 (AID 979);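 note: cells exposed to compound for 24 h before reading; nearly all actives have a fitted effect of over 60% in size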; note: potency is the fitted concentration of half-maximal effect
# Method in brief: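 Measured via luciferase-based ATP quantitation: lymphoblastoid cells, 24 hr compound exposure at 37 C, AC50 from Hill fits.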
# [6] = Cell Viability - LYMP2-008 (AID 980); note: nearly all actives have a fitted effect of over 60% in size; note: potency is the fitted concentration of half-maximal effect
# Method in brief: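 Measured: ATP-dependent luminescence, proportional to viable cell number, in human lymphoblastoid cells treated 24 hr with compound in complete culture medium. Values are AC50s from Hill-equation modelling of qHTS titrations.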
# [7] = Cell Viability - LYMP2-010 (AID 981); note: nearly all actives have a fitted effect of over 55% in size; note: potency is the fitted concentration of half-maximal effect
# Method in brief: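 This 24 hr viability screen uses LYMP2-010 lymphoblastoid cells, quantifies ATP via luciferase luminescence, and derives AC50 from Hill fits of qHTS concentration-response data.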
# [8] = Cell Viability - LYMP2-012 (AID 982);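 note: cellular ATP by luciferase luminescence where a drop means cytotoxicity; cells exposed to compound for one day before reading; nearly all actives have a fitted effect of over 55% in size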
# [9] = Cell Viability - LYMP2-018 (AID 985); note: nearly all actives have a fitted effect of over 50% in size; note: potency is the fitted concentration of half-maximal effect
# Method in brief: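 In this qHTS viability assay, cells are treated for 24 hr and cellular ATP is quantified by luciferase-based luminescence, with tetraoctylammonium bromide as positive control.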
# [10] = Cell Viability - LYMP2-020 (AID 986); note: potency is the fitted concentration of half-maximal effect
# Method in brief: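 Cells at 2500 per well receive a 24 hr compound exposure at 37 C. Viability is measured as ATP-dependent luciferase luminescence, with AC50 modeled from qHTS concentration-response curves.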
# [11] = Cell Viability - LYMP2-022 (AID 987); note: nearly all actives have a fitted effect of over 55% in size; note: potency is the fitted concentration of half-maximal effect
# Method in brief: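 In this qHTS cytotoxicity screen, compound titrations were incubated 24 hr at 37 C with human lymphoblastoid cells in complete medium. Luciferase-based ATP luminescence provided the viability signal.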
# [12] = Cell Viability - LYMP2-024 (AID 988); note: nearly all actives have a fitted effect of over 60% in size
# Method in brief: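 Cells at 2500 per well received compound for 24 hr after a 5 hr settling period. Viability was scored by CellTiter-Glo luminescence, with AC50 from Hill fits.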
# [13] = Cell Viability - LYMP2-026 (AID 989);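 note: cells exposed to compound for 24 h at 37 °C; nearly all actives have a fitted effect of over 50% in size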; note: potency is the fitted concentration of half-maximal effect
# Method in brief: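 Acute toxicity screen in complete culture medium, with 24 hr compound exposure at 37 C. Viability read as cellular ATP via luciferase reaction, with tetraoctylammonium bromide (6.4pM to 92 uM) as positive control.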
# [14] = target: Alpha-galactosidase A (Homo sapiens) (UniProt P06280); experiment: Counterscreen for Glucocerebrosidase Inhibitors: qHTS Assay for Human alpha-Galactosidase at pH 4.5 (AID 992)
# Alpha-galactosidase A (Homo sapiens), sequence (P06280 whole entry, looked up): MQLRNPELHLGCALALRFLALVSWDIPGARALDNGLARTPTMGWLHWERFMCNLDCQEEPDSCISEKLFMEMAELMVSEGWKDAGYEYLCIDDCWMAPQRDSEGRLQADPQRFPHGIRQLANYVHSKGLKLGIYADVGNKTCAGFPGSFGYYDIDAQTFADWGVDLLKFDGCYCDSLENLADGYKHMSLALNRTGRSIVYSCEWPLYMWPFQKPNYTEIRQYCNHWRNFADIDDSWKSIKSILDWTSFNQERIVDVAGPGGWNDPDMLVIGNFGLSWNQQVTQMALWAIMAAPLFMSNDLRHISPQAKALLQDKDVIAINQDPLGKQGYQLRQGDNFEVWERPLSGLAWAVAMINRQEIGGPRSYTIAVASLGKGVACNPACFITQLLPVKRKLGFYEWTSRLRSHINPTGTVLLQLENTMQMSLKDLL
# Method in brief: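 Steps: enzyme (2 nM final), then compound across 0.7 nM to 77 uM, then 80 uM fluorogenic galactopyranoside substrate; incubate 20 min at room temperature; quench at pH 10; measure fluorescence at 365/440 nm.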
# [15] = Cell Viability - LYMP1-002 - Assay at 24 hr (AID 993); note: potency is the fitted concentration of half-maximal effect
# Method in brief: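 Viability was judged from intracellular ATP using a luciferase read-out, following a 24-hour compound incubation at 37 C of lymphoblastoid cells seeded at 2500 per well. Concentration-response data were fitted to the Hill equation for AC50.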
# [16] = target: alpha-glucosidase (Oryza sativa, rice) (UniProt Q653V4); experiment: Counterscreen for Glucocerebrosidase Inhibitors: qHTS Assay for Rice alpha-Glucosidase at pH 5.0 (AID 997)
# Method in brief: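 Endpoint fluorogenic assay at pH 5.0: compounds (0.7 nM to 77 uM) titrated against 4 nM rice enzyme and 400 uM 4-MU-alpha-glucoside for 20 min at room temperature; NaOH/glycine stop, read ex 365/em 440 nm, Hill-fitted AC50.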
# [17] = Cell Viability - LYMP2-006 (AID 978); note: nearly all actives have a fitted effect of over 60% in size
# Method in brief: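 qHTS, 1536-well; 2500 cells/well, 5 hr 37 C; cpd 24 hr 37 C; CellTiter-Glo 30 min RT; luminescence. Tetraoctylammonium bromide pos. ctrl. AC50 via Hill eqn.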
# [18] = Cell Viability - LYMP2-014 (AID 983);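 note: cells exposed to compound for 24 h at 37 °C; nearly all actives have a fitted effect of over 50% in size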
# Method in brief: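 Quantitative HTS in lymphoblastoid cells: 24 hr compound exposure, then CellTiter-Glo ATP luminescence. Positive control was tetraoctylammonium bromide, 6.4pM to 92 uM.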
# [19] = qHTS Assay for Lipid Storage Modulators (AID 1519; calls by dose curve); conditions: Drosophila S3 cells, BODIPY lipid droplet/cell ratio, laser cytometry, cells loaded with oleic acid
# Method in brief: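 Cells seeded at 5,000 per well were treated with compounds over a concentration series and loaded with oleic acid (400 uM, as added). Lipid droplet fluorescence (488 nm excitation, 500-530 nm channel) was read by laser-scanning cytometry and normalized to 20 uM Triacsin C.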
# [20] = measured here: cell count channel max response
# [21] = measured here: lipid channel max response
smiles,measurement,setting,value
NC(=O)c1ncn([C@@H]2O[C@H](CO)[C@@H](O)[C@H]2O)n1,Potency,[1],inactive
same,Potency,[2],inactive
same,outcome,[3],inactive
same,outcome,[4],inactive
same,Potency,[5],inactive
same,Potency,[6],inactive
same,Potency,[7],inactive
same,outcome,[8],inactive
same,Potency,[9],inactive
same,Potency,[10],inactive
same,Potency,[11],inactive
same,outcome,[12],inactive
same,Potency,[13],inactive
same,outcome,[14],inactive
same,Potency,[15],inactive
same,outcome,[16],inactive
O=C1c2c(O)cccc2Cc2cccc(O)c21,Potency,[1],inactive
same,Potency,[2],inactive
same,outcome,[3],inactive
same,outcome,[4],inactive
same,outcome,[17],inactive
same,Potency,[5],inactive
same,Potency,[6],inactive
same,Potency,[7],inactive
same,outcome,[8],inactive
same,outcome,[18],inactive
same,Potency,[9],inactive
same,Potency,[10],inactive
same,Potency,[11],inactive
same,outcome,[12],inactive
same,Potency,[13],inactive
same,Potency,[15],inactive
Cc1c(O)cccc1C(=O)N[C@@H](CSc1ccccc1)[C@H](O)CN1C[C@H]2CCCC[C@H]2C[C@H]1C(=O)NC(C)(C)C,Potency,[1],50.1 µM (active)
same,Potency,[2],50.1 µM (active)
same,Potency,[5],50.1 µM (active)
same,Potency,[6],39.8 µM (active)
same,Potency,[7],50.1 µM (active)
same,Potency,[9],50.1 µM (active)
same,Potency,[10],50.1 µM (active)
same,Potency,[11],39.8 µM (active)
same,Potency,[13],50.1 µM (active)
same,Potency,[15],39.8 µM (active)
CC1=C(CC(=O)O)c2cc(F)ccc2/C1=C\c1ccc(S(C)=O)cc1 (centres undefined),outcome,[16],inactive
same,"activity change, negative = inhibition",[19]; at 25.7 µM (top of the series),-0.955% (inactive)
same,max response,[19]; [20],-8.73%
same,max response,[19]; [21],-7.15%
NC(N)=NCCC[C@H](N)C(=O)O,outcome,[14],inactive
same,outcome,[16],inactive
same,"activity change, negative = inhibition",[19]; at 57.5 µM (top of the series),-0.95% (inactive)
same,max response,[19]; [20],-7.59%
same,max response,[19]; [21],-6.54%
CCCCCCCCCCCCOS(=O)(=O)O,Potency,[1],inactive
same,Potency,[2],inactive
same,outcome,[3],inactive
same,outcome,[4],inactive
same,outcome,[17],inactive
same,Potency,[5],inactive
same,Potency,[6],inactive
same,Potency,[7],inactive
same,outcome,[8],inactive
same,outcome,[18],inactive
same,Potency,[9],inactive
same,Potency,[10],inactive
same,Potency,[11],inactive
same,outcome,[12],inactive
same,Potency,[13],inactive
same,Potency,[15],inactive
C[C@]12CC[C@@H]3c4ccc(O)cc4CC[C@H]3[C@@H]1CCC2=O,outcome,[14],inactive
same,outcome,[16],inactive
NC1CCN(c2cccc(Cl)n2)CC1,outcome,[14],inactive
same,outcome,[16],inactive
same,"activity change, negative = inhibition",[19]; at 57.5 µM (top of the series),5.71% (inactive) and 0.974% (inactive)
same,max response,[19]; [20],-16.7% and 37.1%
same,max response,[19]; [21],-10.9% and 36.3%
CCCn1cnc2c1c(=O)n(CCCCC(C)=O)c(=O)n2C,outcome,[14],inactive
same,outcome,[16],inactive
Cc1cc2nc3c(=O)[nH]c(=O)nc-3n(C[C@H](O)[C@H](O)[C@H](O)CO)c2cc1C,Potency,[1],inactive
same,Potency,[2],inactive
same,outcome,[3],inactive
same,outcome,[4],inactive
same,outcome,[17],inactive
same,Potency,[5],inactive
same,Potency,[6],inactive
same,Potency,[7],inactive
same,outcome,[8],inactive
same,outcome,[18],inactive
same,Potency,[9],inactive
same,Potency,[10],inactive
same,Potency,[11],inactive
same,outcome,[12],inactive
same,Potency,[13],inactive
same,Potency,[15],inactive
[Cl][In]([Cl])[Cl],Potency,[1],inactive
same,Potency,[2],inactive
same,outcome,[3],inactive
same,outcome,[4],inactive
same,outcome,[17],inactive
same,Potency,[5],inactive
same,Potency,[6],inactive
same,Potency,[7],inactive
same,outcome,[8],inactive
same,outcome,[18],inactive
same,Potency,[9],inactive
same,Potency,[10],inactive
same,Potency,[11],inactive
same,outcome,[12],inactive
same,Potency,[13],inactive
same,Potency,[15],inactive
O=C1O[C@H]([C@@H](O)CO)C(O)=C1O,Potency,[1],inactive
same,Potency,[2],inactive
same,outcome,[3],inactive
same,outcome,[4],inactive
same,outcome,[17],inactive
same,Potency,[5],inactive
same,Potency,[6],inactive
same,outcome,[8],inactive
same,outcome,[18],inactive
same,Potency,[9],inactive
same,Potency,[10],inactive
same,Potency,[11],inactive
same,outcome,[12],inactive
same,Potency,[13],inactive
same,Potency,[15],inactive
CC(C)NC[C@H](O)c1ccc(O)c(O)c1,outcome,[14],inactive
same,outcome,[16],inactive
same,"activity change, negative = inhibition",[19]; at 25.7 µM (top of the series),-3.67% (inactive)
same,"activity change, negative = inhibition",[19]; at 57.5 µM (top of the series),0.654% (inactive) and 2.27% (inactive)
same,max response,[19]; [20],-12.5% and 0.715% and 18.4%
same,max response,[19]; [21],-17.7% and 2.86% and 19.2%

# — PubChem BioAssay (NCATS)
